From publication PMC4336329 (PLoS ONE, 2015)
Screen size: about 310,000 compounds; about 14,000 (4.5%) showed an effect of 50% or more. The effect is printed as a negative number. This is one part of a sample in which strong results are shown more often than they occur.

target: human ether-à-go-go-related gene (hERG) potassium channel (human, UniProt Q12809); assay: primary screen, population patch clamp on CHO cells stably expressing hERG; higher = less effect of the substance
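Also: peak tail current of the secondary pulse compared with the same well before compound.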

human ether-à-go-go-related gene (hERG) potassium channel, sequence (Q12809 whole entry, looked up): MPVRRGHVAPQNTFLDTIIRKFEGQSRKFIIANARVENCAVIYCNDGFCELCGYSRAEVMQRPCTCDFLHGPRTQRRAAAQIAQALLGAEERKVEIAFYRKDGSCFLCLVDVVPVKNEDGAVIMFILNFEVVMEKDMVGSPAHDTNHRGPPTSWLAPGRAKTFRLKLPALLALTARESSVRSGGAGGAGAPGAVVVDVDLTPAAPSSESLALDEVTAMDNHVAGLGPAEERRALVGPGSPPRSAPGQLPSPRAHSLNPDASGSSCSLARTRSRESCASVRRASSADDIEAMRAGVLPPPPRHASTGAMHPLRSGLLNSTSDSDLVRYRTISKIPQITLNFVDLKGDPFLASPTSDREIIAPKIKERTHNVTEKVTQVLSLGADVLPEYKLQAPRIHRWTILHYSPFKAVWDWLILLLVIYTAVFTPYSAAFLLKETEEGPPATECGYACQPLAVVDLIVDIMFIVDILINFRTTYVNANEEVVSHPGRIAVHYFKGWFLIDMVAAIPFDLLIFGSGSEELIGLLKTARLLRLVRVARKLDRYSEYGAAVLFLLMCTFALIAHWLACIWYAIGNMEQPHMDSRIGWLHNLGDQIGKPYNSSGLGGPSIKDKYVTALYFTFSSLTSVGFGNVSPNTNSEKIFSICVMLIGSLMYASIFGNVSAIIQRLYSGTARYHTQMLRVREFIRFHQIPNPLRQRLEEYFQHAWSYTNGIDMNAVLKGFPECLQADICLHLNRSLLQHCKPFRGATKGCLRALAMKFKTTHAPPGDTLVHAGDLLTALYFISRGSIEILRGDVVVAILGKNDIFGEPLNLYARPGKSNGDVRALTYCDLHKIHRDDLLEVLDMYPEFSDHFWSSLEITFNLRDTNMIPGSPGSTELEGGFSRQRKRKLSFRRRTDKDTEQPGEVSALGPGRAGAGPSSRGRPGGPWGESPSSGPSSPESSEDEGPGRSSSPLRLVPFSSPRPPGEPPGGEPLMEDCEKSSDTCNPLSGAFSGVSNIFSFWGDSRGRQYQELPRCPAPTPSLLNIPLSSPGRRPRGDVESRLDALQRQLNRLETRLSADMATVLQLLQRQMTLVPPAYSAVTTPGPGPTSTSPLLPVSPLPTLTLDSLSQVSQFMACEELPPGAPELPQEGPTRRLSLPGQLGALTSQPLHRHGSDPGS

SMILES	hERG current change (%, negative = inhibition) at 10uM [%]
COc1ccc(NC(=O)C2CCCN(CCCc3ccccc3)C2)cc1OCC(C)C.O=C(O)/C=C/C(=O)O (centres unmarked)	-52.1
O=C(c1ccc(-c2ccc(Cl)cc2)o1)N1CCN(c2ccc([N+](=O)[O-])cc2Cl)CC1	3.9
COc1ccc(C2CC(c3ccc(OC)c(OC)c3)=NN2C(=O)c2ccccc2)cc1 (centres unmarked)	9.33
CCC(C)(C)NC(=O)C(c1ccc(OC)cc1)N(C(=O)CCC(=O)Nc1cc(C)on1)c1ccc(OC)c(OC)c1 (centres unmarked)	3.38
CC(=O)c1cccc(NC(=O)C(C)N(C)CC(=O)Nc2ccc(Cl)cc2)c1 (centres unmarked)	-5.14
O=C(NC1CC1)C1CCN(C2CCN(C(=O)/C=C/c3ccc(F)cc3)CC2)CC1	-62.9
CN(Cc1ccccc1)C(=O)C1CCN(S(C)(=O)=O)CC1	16.1
Cn1cnnc1Sc1ccc(S(C)(=O)=O)cc1[N+](=O)[O-]	13
CC(=O)N1CCN(c2ccc(NC(=O)c3ccc([N+](=O)[O-])cc3Cl)cc2)CC1	-8.49
Cc1ccc(C(=O)c2c3ccc([N+](=O)[O-])cc3[n+]([O-])n2CCC[NH3+])cc1.O=C([O-])C(F)(F)F	-65.4
CCOC(=O)Nc1ccc2c(c1)N(C(=O)OC)c1ccccc1CC2	-2.44
CN1CCN(c2ccc([N+](=O)[O-])cc2NC(=O)c2cccs2)CC1	-55.2
O=C(c1cccs1)N1CCN(c2cc(Cl)ccc2Cl)CC1	-33.8
O=C(Nc1cc(Cl)ccc1-n1cncn1)c1ccc(F)c(S(=O)(=O)N2CCOCC2)c1	-44.6
OCCC1CN(Cc2nc3ccccc3s2)CCN1CCc1ccccc1 (centres unmarked)	-77.7
CCC(=O)c1ccc2c(c1)N(CCCN(C)C)c1ccccc1S2.Cl	-63.5
Cc1nn(CC(=O)NCc2ccccc2)c(=O)c2cccn12	9.27
Br.O=C(CN1C2=NCCN2c2ccccc21)c1ccc(Br)cc1	-67.6
Cc1ccc(C)c(NC(=O)CN(C)C(=O)/C=C/c2ccco2)c1	15.7
Cc1ccc(-n2cc(CNCCCN3CCCC3=O)c(-c3ccc(F)cc3)n2)cc1	-72.1
Cn1nnnc1P(=O)(c1ccccc1)c1ccccc1	7.84
CN(Cc1nc2ccc(F)cc2[nH]1)Cc1c(C(=O)N(C)C)nc2ccc(Cl)cn12	-43.3
COC(=O)c1ccc(CN2CCC(n3nccc3NC(=O)C3CCCC3)CC2)cc1	-67.7
C/C(=N\NC(=O)c1ccccc1O)c1ccc(Br)s1	11

SMILES	hERG current change (%, negative = inhibition) at 10uM [%]
Cc1ccc(S(=O)(=O)NCCC(=O)OCC(=O)N(C)c2ccccc2)cc1	4.35
COc1ccc2cc(OCC(=O)NNC(=O)Nc3ccc(C(C)=O)cc3)ccc2c1	9.54
O=C(COc1ccc(Cl)cc1Cl)N1CCCN(C(=O)COc2ccc(Cl)cc2Cl)CC1	-47.2
COc1ccc(OC)c(/C=N/NC(=O)CCN2CCN(C(c3ccccc3)c3ccccc3)CC2)c1	-2.39
Oc1ccc2ccccc2c1C=Nc1ccc(N2CCOCC2)cc1	3.04
CCCCc1nc(N2CCN(C(=O)c3ccco3)CC2)c(C#N)c2c1CCCC2	-5.71
Nc1nc2ccccc2n1CCOc1ccc(F)cc1	-67.9
Cc1c(C)c2ccc(OC(C)C(=O)NCCCn3ccnc3)c(C)c2oc1=O (centres unmarked)	-6.05
Cn1c(=O)[nH]c(=O)c2c1nc(N1CCOCC1)n2CCc1ccccc1	-0.713
COc1ccc(OC)c(CN2CCN(c3ccccc3OC)CC2)c1	-32.7
COCCN(C(=O)Nc1ccccc1OC)c1nc2ccccc2s1	19.9
O=C1Nc2ccccc2/C1=C/c1ccccc1F	26.3
C=CCn1c(NCc2ccccc2)nc2ccccc21	-26.4
O=C(c1cc2ccccc2o1)N1CCN=C1SCc1cccc(F)c1	-7.82
CCCCc1cc(=O)oc2cc(C)cc(OCC(=O)NCC3CCC(C(=O)O)CC3)c12 (centres unmarked)	-1.21
O=C(CN1CCOCC1)Nc1c(C(=O)C2CC2)oc2ccccc12	-6.8
CCN(CCCC(=O)c1ccc(F)cc1)CCc1ccccc1.Cl	-84.5
Cc1c(C)c(C)c2[nH]c(=S)[nH]c2c1C	24.9
Cc1nn(C)cc1CN1CCC(n2nccc2NC(=O)CCCc2ccccc2)CC1	-3.27
Cc1ccccc1Cn1c(=N)n(CC(O)c2ccco2)c2ccccc21.Cl (centres unmarked)	-59.8
CCOC(=O)COn1c(=O)c(=O)n(OC)c2ccccc21	17.8
COc1cc(CN2CCN(Cc3ccccc3C(F)(F)F)CC2)cc(OC)c1OC.O=C(O)C(=O)O	-8.28
CSc1ccc(S(=O)(=O)Nc2ccc(NC(C)=O)cc2)cc1	-11.3
